Source: PubChem BioAssay
TMEM16A inh: TMEM16A chloride channel inhibitors, primary screen, cell-based, HTS; HEK293 TMEM16A/YFP iodide influx fluorescence, ionomycin; normalized B-score (activity score, 25-100; higher = stronger inhibition) at 10 µM; 1.2% of 310,000 active; AID 588511, 2011;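 active means ratio plate-corrected score three or more library SD toward inhibition, starting fluorescence score within five deviations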;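 further: score derived from kinetic fluorescence span divided by baseline fluorescence per well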
Target sequence (Q8BHY3 whole entry, looked up): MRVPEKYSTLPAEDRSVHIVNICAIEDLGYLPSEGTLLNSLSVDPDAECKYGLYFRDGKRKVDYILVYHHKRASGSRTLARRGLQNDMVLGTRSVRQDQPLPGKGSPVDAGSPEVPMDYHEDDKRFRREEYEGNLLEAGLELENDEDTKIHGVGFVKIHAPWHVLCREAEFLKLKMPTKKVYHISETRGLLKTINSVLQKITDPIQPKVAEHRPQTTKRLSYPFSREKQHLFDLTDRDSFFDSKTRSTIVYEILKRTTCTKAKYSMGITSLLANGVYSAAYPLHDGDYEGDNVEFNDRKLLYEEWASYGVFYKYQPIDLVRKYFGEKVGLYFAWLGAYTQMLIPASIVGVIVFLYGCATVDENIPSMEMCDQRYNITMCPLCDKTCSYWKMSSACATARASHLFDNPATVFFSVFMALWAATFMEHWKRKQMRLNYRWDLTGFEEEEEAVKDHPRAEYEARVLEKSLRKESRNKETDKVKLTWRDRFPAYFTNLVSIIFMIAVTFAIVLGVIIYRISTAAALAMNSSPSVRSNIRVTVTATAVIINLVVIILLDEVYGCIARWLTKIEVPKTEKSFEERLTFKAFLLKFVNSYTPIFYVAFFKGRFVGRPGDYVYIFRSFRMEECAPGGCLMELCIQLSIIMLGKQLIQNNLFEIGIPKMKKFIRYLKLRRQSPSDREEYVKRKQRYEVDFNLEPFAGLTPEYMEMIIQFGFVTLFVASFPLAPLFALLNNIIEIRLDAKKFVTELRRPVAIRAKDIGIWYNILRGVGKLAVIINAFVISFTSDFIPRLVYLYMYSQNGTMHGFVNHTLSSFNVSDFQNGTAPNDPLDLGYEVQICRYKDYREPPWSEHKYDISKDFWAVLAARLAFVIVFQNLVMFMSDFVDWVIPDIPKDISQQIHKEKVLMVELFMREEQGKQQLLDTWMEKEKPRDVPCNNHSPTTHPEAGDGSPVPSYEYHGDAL
CRFBP-R2 agonist: agonists of CRF-BP/CRF-R2 complex, primary screen, cell-based, HEK293, calcium dye fluorescence, uHTS; CRF-binding protein / CRF receptor 2 complex (human); calcium dye fluorescence (FLIPR); percent of saturating CRF peptide response; 0.46% of 350,000 active; activation, % at 13.2 µM; AID 588473, 2011;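 active means activation of at least 50%, plus an integration ratio under a set limit after plate pattern correction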;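 further: plate controls were neutral control wells without compound for no effect and CRF at EC100 for full effect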
GRIN3A LBD mod: binders of NR3A ligand-binding domain, primary screen, biophysical, differential scanning fluorimetry, uHTS. Glutamate receptor ionotropic, NMDA 3A (GRIN3A) ligand-binding domain. NR3A LBD differential scanning fluorimetry, Tm shift; 0% = protein alone, 100% = glycine-bound protein. Tm shift relative to glycine control, % at 25 µM. 2.5% of 340,000 active;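 active means melting temperature shift of at least 10% of the positive control shift, at one fixed dose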
CRFR2-BP antag: antagonists of CRF-BP/CRF-R2 complex, primary screen, cell-based, HEK293, calcium dye fluorescence, uHTS; CRF-induced calcium fluorescence; inhibition, % at 11.8 µM; 0.59% of 350,000 active; AID 588475, 2011;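 active means inhibition of the ligand-induced calcium signal above about 50% at the single tested concentration, limit read from the data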
MPTP block: mitochondrial permeability transition pore inhibitors, primary screen, biochemical, isolated mouse mitochondria, absorbance; Ca2+ swelling absorbance, 30 min; inhibition, % at 10 µM; 1.4% of 360,000 active;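 active means inhibition of 50% or more, scaled per plate between neutral and stimulator controls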;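 further: 0% = DMSO wells given calcium and 100% = 1 mM EGTA wells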
TMEM16A act: TMEM16A chloride channel activators or potentiators, primary screen, cell-based, HTS | Anoctamin-1 (Mus musculus), Q8BHY3 | HEK293 TMEM16A/YFP-H148Q/I152L, iodide quench fluorescence; stronger effect = lower value | B-score at 10 µM | 0.3% of 340,000 active | AID 623877, 2012;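 active means fluorescence-ratio B-score plate-corrected deviation score at least 3 library SD below zero, with starting fluorescence score within 5 deviations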;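 further: channel opened by trigger with iodide after compound preincubation; score built on the fluorescence ratio of max minus min over baseline; more negative score means more quench and so TMEM16A activation or potentiation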
An asterisk follows results filed as active; i = inactive; . = not tested or not shown. Sampled rows, rich in hits. Any-hit rate of the full collection: about 5.1%.

SMILES | TMEM16A inh | CRFBP-R2 agonist | GRIN3A LBD mod | CRFR2-BP antag | MPTP block | TMEM16A act
NS(=O)(=O)c1ccc(NC(=O)CCC(=O)O)cc1 | . | . | . | . | -3 | .
Cc1ccsc1/C=N/Nc1nc2ccccc2s1 | i | 1 | 24* | -72 | 8 | i
Cc1c(C(=O)N2CCOCC2)c(S(=O)(=O)N2CCN(c3ccc(Cl)cc3)CC2)c(C)n1C | i | -1 | 0 | 21 | -2 | i
C=C(C)[C@H]1CC=C(C(=O)O)CC1 | . | . | 2 | . | . | .
CCOc1ccc(N2Nc3n[nH]c(N)c3N2)cc1 | i | 0 | -10 | -13 | -1 | i
COc1cc(/C=C2\CCC(C)C3=C(c4cc(OC)c(OC)c(OC)c4)C(C#N)=C(N)OC32)cc(OC)c1OC (stereo not drawn) | . | 63* | 1 | -63 | -2 | i
COc1ccc(/C=N/Nc2nc3ccccc3s2)cc1O | . | -1 | 13* | -9 | 0 | i
COc1ccc(SCC(=O)Nc2ccccc2Cl)cc1 | i | 0 | 1 | 80* | 1 | i
C[C@H]1CN([C@@H](C)CO)C(=O)c2cc(NC(=O)Nc3cccc4ccccc34)ccc2O[C@@H]1CN(C)Cc1ccc(-c2ccccc2)cc1 | . | 2 | 11* | 5 | 2 | i
CCc1nnc(NC(=O)CCN2C(=O)c3ccccc3C2=O)s1 | i | -1 | -2 | 19 | -1 | i
CC(C)NC(=O)N(C)C[C@H]1Oc2ccc(NC(=O)c3ccncc3)cc2C(=O)N([C@H](C)CO)C[C@@H]1C | . | 1 | 1 | -1 | -1 | i
OCC[C@@H]1C[C@H](O)[C@@H](O)[C@@]2(CCCO2)O1 | i | -1 | 2 | -7 | 0 | i
Cc1nc([N+](=O)[O-])c(Sc2nc3ccccc3[nH]2)n1Cc1ccccc1 | i | 0 | -5 | -39 | 1 | i
CCc1ccc2oc(=O)cc(CN3CCOCC3)c2c1 | i | 1 | 10* | 6 | 0 | i
CN(CCCN1c2ccccc2CCc2ccccc21)CC(=O)c1ccc(Cl)cc1 | i | . | . | . | . | .
C/C(=N\Nc1cccc([N+](=O)[O-])c1)c1ccccc1O | i | 1 | 31* | -13 | 1 | i
CCC(=O)c1ccc(OCC(O)CN2CCN(S(=O)(=O)c3ccc(NC(C)=O)cc3)CC2)cc1 (stereo not drawn) | i | 2 | 1 | -6 | 0 | i
O=C(O)C1(Nc2ccc([N+](=O)[O-])cc2[N+](=O)[O-])CCCC1 | . | 2 | 0 | 2 | 1 | i
c1ccc(CNc2c(C3CCNCC3)nc3scc(-c4ccccc4)n23)cc1 | . | . | . | . | 0 | .
CCOc1cc(C)c(C(C)C)cc1S(=O)(=O)n1cnc(C)c1 | i | 104* | 0 | -49 | -2 | i
CN1CCN(/N=C/c2nc(-c3cccc([N+](=O)[O-])c3)n3ccccc23)CC1 | i | 94* | -2 | 5 | -2 | i
Cc1cc(S(=O)(=O)N(Cc2ccc3c(c2)OCO3)CC2CCCO2)ccc1-n1cnnn1 (stereo not drawn) | i | 1 | 21* | 5 | 0 | i
CCc1ccc(-c2n[nH]nc2C2=CC(=O)C[C@H](c3ccc(F)cc3)C2)cc1 | . | 0 | . | -13 | 24 | .
CCOC(=O)c1noc2c1CCC2 | . | . | . | . | -1 | .
CN(C)c1ccc(C=C2C(=O)OC(C)(C(C)(C)C)OC2=O)cc1 (stereo not drawn) | i | 4 | 1 | 48 | 12 | i
SMILES | TMEM16A inh | CRFBP-R2 agonist | GRIN3A LBD mod | CRFR2-BP antag | MPTP block | TMEM16A act
O=S(=O)(Nc1ccc(O)c(Sc2nc3ccccc3s2)c1)c1ccc(Cl)cc1 | i | 0 | 16* | -42 | 30 | i
CC(=O)Nc1ccc(S(=O)(=O)NCCOc2ccc(Cl)cc2C)cc1 | i | -2 | -4 | -9 | 0 | i
Cc1ccc(-n2c(C)cc(C(=O)CN3CCOCC3)c2C)cc1C | i | -4 | 18* | -12 | 2 | i
COc1c(C)cc(C(O)c2ncc(-c3ccc(Cl)cc3)[nH]2)cc1C (stereo not drawn) | . | . | . | . | 2 | .
CCOc1cccc(C=NNc2ccc(S(=O)(=O)Nc3ccccc3C(=O)O)cc2[N+](=O)[O-])c1O | . | -4 | 17* | 4 | 0 | i
CC(C)CC1C(=O)N(Cc2cn(CCC3OCCCO3)nn2)CCS(=O)(=O)N1Cc1ccc(-c2cccc(N(C)C)c2)cc1 (stereo not drawn) | . | 0 | . | -4 | 1 | .
CCCCC[C@H](C)N1C[C@H](COCc2ccccc2)Oc2cc(N3CCC[C@H]3COC)ccc2S1(=O)=O | . | . | . | . | 1 | .
Cc1ncc([N+](=O)[O-])n1CC(=O)Nc1ccc(Br)cc1 | i | 4 | 2 | -3 | 1 | i
O=C(C(c1ccccc1)c1ccccc1)N1CCN(CCN2C(=O)c3cccc4cccc(c34)C2=O)CC1 | i | -2 | -3 | 52* | 2 | i
CC(Oc1ccccc1)C(=O)Nc1nnc(S(=O)(=O)N2CCCCC2)s1 (stereo not drawn) | i | 3 | -2 | 47 | 1 | i
CCC(=O)NC(=S)Nc1ccc(NC(=O)c2ccc(C)c([N+](=O)[O-])c2)cc1 | i | 2 | 34* | -8 | 1 | i
O=C(N/N=C/c1ccncc1)c1ccc(NC(=O)c2cccc(Cl)c2)cc1 | i | 1 | 22* | 23 | -2 | i
CN(Cc1c(C(=O)N/N=C/c2cccc(O)c2)nnn1-c1nonc1N)c1ccccc1 | i | 1 | 31* | -6 | -1 | i
CSc1nc(Cl)c(Cc2ccc(OC(C)C)cc2)c(N2CCOCC2)n1 | 100* | 3 | 2 | -6 | 28 | i
O=[N+]([O-])c1ccc(Sc2ccccc2)nc1 | i | -6 | -5 | 54* | 9 | i
Cc1cccc(NC(=S)/N=C(\N)Nc2nc(C)c3ccc(C)cc3n2)c1 | i | 3 | -28 | 6 | 0 | i
COc1ccc2c(C)cc(SCn3nnc4ccccc4c3=O)nc2c1 | i | 3 | -3 | 53* | 1 | i
